Experimental data taken from PubChem BioAssay.
Active and inactive are the calls of the source.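 How the source made its calls: active means z-score of at least 1.8 in each of two replicates, scored against plate mean and spread of sample wells; inactive means the rest.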

Test: viability rescue of complex I mutant cybrids, primary screen, cell-based, galactose medium, ATP luminescence (AID 1645843);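 further: positive z means more ATP and so rescue of galactose-driven cybrid death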
Details: complex I mutant cybrid cells, 72 h, stronger effect = higher value

Question: With `COc1cccc(CC(=O)NCc2ccsc2)c1` as the compound, how does the z-score read?
Answer: Its z-score is -0.32 (inactive).

Question: For `c1ccc(CC2CCN(C3CCSC3)CC2)cc1` (stereo not given), which z-score is on record?
Answer: Its z-score is -0.3 (inactive).

Question: For `c1coc(-c2nc3c(cnn3Cc3cccs3)[nH]2)c1`, which z-score is on record?
Answer: Its z-score is -0.74 (inactive).

Question: With `Cc1cccc(C2CCCN(C(=O)c3cc(C(C)C)no3)C2)c1` (stereo not given) as the compound, how does the z-score read?
Answer: Its z-score is 1.05 (inactive).

Question: With `Cc1ccccc1-c1noc(C2CC(C(C)C)=NO2)n1` (stereo not given) as the compound, how does the z-score read?
Answer: The z-score was 1.73 (inactive).

Question: For `COc1cccc2ccc(N3CCN(Cc4ccccn4)CC3)nc12`, which z-score is on record?
Answer: Its z-score is -0.51 (inactive).

Question: With `COC(=O)c1nn(CC(=O)Nc2cnn(C)n2)c2ccccc12` as the compound, how does the z-score read?
Answer: Its z-score is 1.92 (inactive).

Question: With `Cc1cc(C)n(CC(C)n2cnc3sc4c(c3c2=O)CCCCC4)n1` (stereo not given) as the compound, how does the z-score read?
Answer: The z-score was 2.45 (active).

Question: Which z-score does the source give for `Cc1nn(C)c(C)c1-c1ccnc(NCc2cnc3ccccn23)n1` here?
Answer: The z-score was -0.925 (inactive).

Question: For `Cc1nnc2ccc3nnc(-c4cc(Cl)ccc4OC(C)C)n3n12`, which z-score is on record?
Answer: Its z-score is -0.5 (inactive).

Question: For `CCn1cc(-c2cc(C(=O)N3CCCCCC3)c3cccc(C)c3n2)cn1`, which z-score is on record?
Answer: Its z-score is 0.305 (inactive).

Question: Which z-score does the source give for `O=C(c1cn2cccnc2n1)N1CCCC(Cn2cc(C3CCCC3)nn2)C1` (stereo not given) here?
Answer: Its z-score is -0.49 (inactive).

Question: With `CC1CCCCN1Cc1ccc(-c2nc(CCn3cccn3)cc(=O)[nH]2)cc1` (stereo not given) as the compound, how does the z-score read?
Answer: Its z-score is -0.245 (inactive).

Question: For `Cc1c(C(F)(F)F)nc(-c2ccc(CN(C)C)cc2)[nH]c1=O`, which z-score is on record?
Answer: Its z-score is -0.555 (inactive).

Question: Which z-score does the source give for `COc1ccc(CCC(C)NC2CC(C)(C)NC(C)(C)C2)cc1` (stereo not given) here?
Answer: Its z-score is -0.505 (inactive).

Question: Which z-score does the source give for `CNCc1cn(C2CCN(CCC(C)CCCC(C)(C)O)CC2)nn1` (stereo not given) here?
Answer: Its z-score is -0.56 (inactive).

Question: Which z-score does the source give for `CC(C)CN1CCC(CNCc2ccc(C#CC(C)(C)O)s2)CC1` here?
Answer: Its z-score is -1.05 (inactive).

Question: For `CCOc1ccc2ccccc2c1-c1nc2c(cnn2CC)[nH]1`, which z-score is on record?
Answer: The z-score was -0.255 (inactive).

Question: With `Cc1cc(C)c(CNC(C)CCCC(C)(C)O)c(C)c1CO` (stereo not given) as the compound, how does the z-score read?
Answer: The z-score was 0.19 (inactive).

Question: For `COc1cc(F)c(C(=O)N(C)CC2CCCCN2C)c(F)c1` (stereo not given), which z-score is on record?
Answer: The z-score was -0.575 (inactive).

Question: For `CC(C)Oc1ccc(Cl)cc1-c1nnc2ccccn12`, which z-score is on record?
Answer: Its z-score is -0.805 (inactive).

Question: For `Cc1ccc(-c2ncccc2OC2(C(=O)O)CCCC2)cc1C`, which z-score is on record?
Answer: The z-score was -0.735 (inactive).

Question: For `Cn1ncc2[nH]c(-c3cc(F)ccc3-n3cccn3)nc21`, which z-score is on record?
Answer: Its z-score is -0.56 (inactive).

Question: For `CCn1cc(CN(C(=O)c2cnc3ccccn3c2=O)C(C)C)cn1`, which z-score is on record?
Answer: The z-score was 0.18 (inactive).

Question: For `CCC1(CC)CC1C(=O)N1CCC(n2cc(C3CCCCC3)nn2)CC1` (stereo not given), which z-score is on record?
Answer: Its z-score is 0.07 (inactive).

Question: Which z-score does the source give for `CCCc1noc(CN(C)C(=O)CCc2ccc(C)c(C)c2)n1` here?
Answer: The z-score was -0.575 (inactive).

Question: Which z-score does the source give for `CC(C)c1ncc(-c2cc(C(=O)N(C)C(C)C)c3ccc(F)cc3n2)cn1` here?
Answer: Its z-score is -0.51 (inactive).

Question: With `Cc1cc(C)c(C(=O)N2CCCCC2CCN2CCCC2=O)cc1C` (stereo not given) as the compound, how does the z-score read?
Answer: Its z-score is -0.46 (inactive).

Question: With `CC(C)(C)CN1CCN(CC2CC2)C(CCO)C1` (stereo not given) as the compound, how does the z-score read?
Answer: The z-score was 0.35 (inactive).

Question: Which z-score does the source give for `CC(C)Cc1cn(C2CCN(C(=O)C3CCCCCC3)CC2)nn1` here?
Answer: The z-score was -0.435 (inactive).

Question: For `CC(C)CCC(C)N[C@H](CO)Cc1ccccc1` (stereo not given in full), which z-score is on record?
Answer: The z-score was -0.5 (inactive).

Question: For `NC(=O)NCc1cn(C2CCN(C(=O)C3CCCCCC3)CC2)nn1`, which z-score is on record?
Answer: The z-score was -0.575 (inactive).

Question: Which z-score does the source give for `Cc1nc(C(C)Nc2ncnc3sccc23)cs1` (stereo not given) here?
Answer: The z-score was 0.845 (inactive).

Question: Which z-score does the source give for `CCCn1nc(NC(=O)Cn2ccc(-c3ccccc3F)n2)c2ccccc21` here?
Answer: Its z-score is -1.28 (inactive).

Question: With `COc1ccc(-c2ncnc3sc(C)c(C)c23)c(OC)c1` as the compound, how does the z-score read?
Answer: The z-score was 0.66 (inactive).

Question: For `Cc1cc(CN2CCC(Cc3ccc(F)cc3)CC2)n(C)n1`, which z-score is on record?
Answer: Its z-score is 0.225 (inactive).

Question: Which z-score does the source give for `CCC(C)(C)NCc1c(C)cc(C)c(CO)c1C` here?
Answer: Its z-score is -0.525 (inactive).

Question: For `CCCC[C@@H]1C[C@@H]1C(=O)N1CCC(n2cc(CC(C)C)nn2)CC1`, which z-score is on record?
Answer: Its z-score is -0.07 (inactive).

Question: Which z-score does the source give for `CCn1ncc(NC(=O)Cn2ccc(C(=O)OC)n2)n1` here?
Answer: The z-score was -0.44 (inactive).

Question: Which z-score does the source give for `COc1ccccc1-c1noc(Cn2ncc3ccccc32)n1` here?
Answer: Its z-score is 1.12 (inactive).
